A short description of experiment [1]: A CellTox Green Cytotoxicity Assay to monitor cytotoxicity in HEK293 cells - 32 hour (AID 1224881). Note: nearly all actives have a fitted effect of over 40% in size. In outline:
(§1)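 Seeding of HEK293 cells together with cytotoxicity dye preceded a 5 h incubation at 37 C/5% CO2. Test compounds in DMSO were then added and fluorescence monitored across 40 h.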

A short description of experiment [2]: A CellTox Green Cytotoxicity Assay to monitor cytotoxicity in HepG2 cells - 0 hour (AID 1224882). Note: nearly all actives have a fitted effect of over 35% in size. In outline: (§2)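 Nonlytic assay: viable cells exclude the dye, so fluorescence scales with cell death. HepG2 at 600 cells/well, compounds added after 5 h, signal read across 40 h.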
A short description of experiment [3]: A CellTox Green Cytotoxicity Assay to monitor cytotoxicity in HepG2 cells - 32 hour (AID 1224883). Note: nearly all actives have a fitted effect of over 50% in size. Put shortly: as §2
Experiment [4] is described as follows: A CellTox Green Cytotoxicity Assay to monitor cytotoxicity in HEK293 cells - 8 hour (AID 1224884). Note: nearly all actives have a fitted effect of over 35% in size. In outline: as §1
The nature of experiment [5]: qHTS RealTime-Glo MT Cell Viability Assay in HEK293 cells - 24 hour (AID 1224886). Note: top concentration of the series differs between compounds; nearly all actives have a fitted effect of over 50% in size. In outline: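 Nonlytic real-time viability readout: viable cells convert prosubstrate to NanoLuc substrate, giving luminescence proportional to live cell number. HEK293, 600 cells/well, compound added after 5 h, continuous culture at 37 C.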
Background: Quantitative high-throughput screening tests each substance at several concentrations.

Experiment [6] in a line: qHTS RealTime-Glo MT Cell Viability Assay in HEK293 cells - 8 hour (AID 1224887). Note: top concentration of the series differs between compounds; nearly all actives have a fitted effect of over 50% in size. Put shortly: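 Tox21 screen in HEK293 using RealTime-Glo MT chemistry, with cells and reagent co-dispensed. Luminescence proportional to viable cell number was captured at intervals during 40 h compound exposure at 37 C.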
A short description of experiment [7]: qHTS RealTime-Glo MT Cell Viability Assay in HepG2 cells - 0 hour (AID 1224889). Note: nearly all actives have a fitted effect of over 50% in size. Put shortly: (§3)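 Luminescence read-out: viable HepG2 cells reduce a prosubstrate to a NanoLuc substrate, giving a signal proportional to live cell number. Reads taken at 0, 8, 16, 24, 32 and 40 h of compound exposure at 37 C.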
Experiment [8] is described as follows: A CellTox Green Cytotoxicity Assay to monitor cytotoxicity in HepG2 cells - 8 hour (AID 1224890). Note: nearly all actives have a fitted effect of over 45% in size. In outline: as §2
The nature of experiment [9]: qHTS assay to identify small molecule antagonists of the estrogen receptor alpha (ER-alpha) signaling pathway using the BG1 cell line in the presence of 0.1 nM 17-beta-estradiol - cell viability counter screen (AID 1259241). Note: nearly all actives have a fitted effect of over 40% in size. In outline:
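Cells were plated and left 24 hr, compounds in DMSO were pinned in, 17beta-estradiol was added to 0.1 nM final, and after 22 hr CellTiter-Fluor reagent was added for 30 min before fluorescence was read.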

Experiment [10] can be described thus: qHTS assay to identify small molecule antagonists of the androgen receptor (AR) signaling pathway using the MDA cell line in the presence of 0.5 nM R1881 - cell viability counter screen (AID 1259242). Note: nearly all actives have a fitted effect of over 45% in size. In outline:
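R1881 at 0.5 nM final stimulated MDA-kb2 cells during 16 hr compound treatment at 37C. Cytotoxicity read: CellTiter-Fluor fluorescence after 30 min.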

The target in experiment [11] is Androgen receptor (Homo sapiens) (UniProt P10275). Kind of experiment: qHTS assay to identify small molecule antagonists of the androgen receptor (AR) signaling pathway using the MDA cell line in the presence of 0.5 nM R1881 (AID 1259243). Note: nearly all actives have a fitted effect of over 50% in size. Put shortly:
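We exposed MDA-kb2 cells to compounds under 0.5 nM R1881 stimulation for 16 hr at 37C and quantified MMTV-driven luciferase by luminescence.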

Experiment [12] can be described thus: qHTS assay to identify small molecule phospholipidosis (PLD) inducers (AID 1259344; active = well fitted curve in the direction sought with a large enough effect; an effect the other way counts as inactive or inconclusive). Put shortly: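 HepG2 cells, 900/well, treated with compound plus LipidTOX Red for 24 h at 37 C; amiodarone positive and DMSO negative controls. Fixed with paraformaldehyde/Hoechst, then high-content imaging scored LipidTOX pit count and integrated intensity per well and per cell.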

Experiment [13] in a line: qHTS assay to identify small molecule HDAC inhibitors (AID 1259364). Note: potency is the fitted concentration of half-maximal effect.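 Note: wild-type HCT-116 cells with endogenous class I/II HDAC activity; nearly all actives have a fitted effect of over 45% in size.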 Put shortly: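 Relative class I and II HDAC activity is taken from the luminogenic signal in HCT-116 cells, with compound exposure 2 hr and reagent development 30 min at room temperature.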
The nature of experiment [14]: qHTS assay to identify small molecule HDAC inhibitors - cell viability counter screen (AID 1259365). Put shortly: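 Counter screen in wild-type HCT-116 cells: compounds dissolved in DMSO are pin-transferred onto overnight-plated cells and left 2hr at 37C. ATP-based CellTiter-Glo luminescence then measures viable cells.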
A short description of experiment [15]: qHTS assay to identify small molecule agonists of the sonic hedgehog signaling (Shh) pathway - cell viability counter screen (AID 1259366). Note: nearly all actives have a fitted effect of over 50% in size. Put shortly: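 Cells are plated at 2,000 per well and left 4hr at 37C, 5% CO2 before compound addition. After 23hr of treatment, CellTiter-Fluor reagent is added for 1hr at 37C and fluorescence is measured.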
Experiment [16] can be described thus: qHTS assay to identify small molecule antagonists of the sonic hedgehog signaling (Shh) pathway - cell viability counter screen (AID 1259367). Note: nearly all actives have a fitted effect of over 55% in size. Put shortly:
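NIH/3T3-derived Gli1-Luc reporter cells, 2,000/well, plated 4 hr before compound addition, then stimulated with conditioned medium for 24 hr at 37C. Viability measured in the same wells by CellTiter-Fluor fluorescence, reagent added at 23 hr for 1 hr.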

Experiment [17] in a line: qHTS assay to identify small molecule agonists of the sonic hedgehog signaling (Shh) pathway (AID 1259368; calls by dose curve;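 note: NIH/3T3-derived 3T3Gli1-Luc cells carrying a stable Gli1-driven firefly luciferase reporter; series mostly up to about 92 µM; nearly all actives have a fitted effect of over 15% in size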). In outline: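 Mouse fibroblast (NIH/3T3) reporter cells with stably integrated Gli1-Luc were treated 24 hr with compound; firefly luciferase luminescence served as the read-out.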
A short description of experiment [18]: qHTS RealTime-Glo MT Cell Viability Assay in HepG2 cells - 16 hour (AID 1224885). Note: nearly all actives have a fitted effect of over 50% in size. In outline: as §3
Experiment [19] concerns the target Estrogen receptor (Homo sapiens) (UniProt P03372). Kind of experiment: qHTS assay to identify small molecule antagonists of the estrogen receptor alpha (ER-alpha) signaling pathway using the BG1 cell line in the presence of 0.1 nM 17-beta-estradiol (AID 1259244). Note: nearly all actives have a fitted effect of over 50% in size. In outline: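 VM7Luc4E2; 4xERE-luciferase; 0.1 nM E2 final; 22 h co-incubation, 37C; ONE-Glo luminescence after 30 min at room temperature.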

Experiment [20] in a line: A CellTox Green Cytotoxicity Assay to monitor cytotoxicity in HEK293 cells - 16 hour (AID 1224888). Note: nearly all actives have a fitted effect of over 35% in size. In outline:
as §1

Structures are written as SMILES. Where “and” joins values, the source holds several entries; their conditions need not be identical. Equal entries are not always repeated. Records with an inconclusive call do not appear. Calls of active or inactive are those of the source. Unless noted, calls come from the whole dose curve; as a rule, active = well fitted curve in the direction sought with a large enough effect in the repeat runs; inconclusive = weak or mixed curves; inactive = no such curve, though single readings can be large; an effect the other way counts as inactive or inconclusive.

Chain of Androgen receptor (Homo sapiens) (P10275 whole entry, looked up): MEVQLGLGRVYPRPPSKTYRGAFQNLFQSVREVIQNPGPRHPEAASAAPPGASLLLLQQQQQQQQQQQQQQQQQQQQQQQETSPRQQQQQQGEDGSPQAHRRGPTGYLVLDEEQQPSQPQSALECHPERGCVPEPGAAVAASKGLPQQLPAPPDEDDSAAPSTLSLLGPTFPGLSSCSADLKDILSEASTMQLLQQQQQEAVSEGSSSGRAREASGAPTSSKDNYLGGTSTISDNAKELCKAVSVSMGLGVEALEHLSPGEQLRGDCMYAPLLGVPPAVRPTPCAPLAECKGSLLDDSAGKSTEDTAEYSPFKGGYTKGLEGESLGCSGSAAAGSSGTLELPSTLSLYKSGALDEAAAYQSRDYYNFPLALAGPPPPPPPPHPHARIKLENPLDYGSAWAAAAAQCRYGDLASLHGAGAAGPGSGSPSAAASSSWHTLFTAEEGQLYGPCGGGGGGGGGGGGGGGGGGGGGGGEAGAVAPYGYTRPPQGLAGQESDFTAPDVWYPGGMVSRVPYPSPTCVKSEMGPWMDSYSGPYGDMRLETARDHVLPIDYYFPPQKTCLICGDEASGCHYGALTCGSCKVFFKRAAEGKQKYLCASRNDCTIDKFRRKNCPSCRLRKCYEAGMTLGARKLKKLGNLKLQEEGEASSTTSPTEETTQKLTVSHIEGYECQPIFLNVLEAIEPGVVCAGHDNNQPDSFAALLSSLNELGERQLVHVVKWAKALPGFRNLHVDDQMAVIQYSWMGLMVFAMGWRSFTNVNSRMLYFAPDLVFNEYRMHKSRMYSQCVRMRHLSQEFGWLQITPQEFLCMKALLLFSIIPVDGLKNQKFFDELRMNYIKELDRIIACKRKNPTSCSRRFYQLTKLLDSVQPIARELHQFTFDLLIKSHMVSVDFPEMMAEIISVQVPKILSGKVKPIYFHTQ
Chain of Estrogen receptor (Homo sapiens) (P03372 whole entry, looked up): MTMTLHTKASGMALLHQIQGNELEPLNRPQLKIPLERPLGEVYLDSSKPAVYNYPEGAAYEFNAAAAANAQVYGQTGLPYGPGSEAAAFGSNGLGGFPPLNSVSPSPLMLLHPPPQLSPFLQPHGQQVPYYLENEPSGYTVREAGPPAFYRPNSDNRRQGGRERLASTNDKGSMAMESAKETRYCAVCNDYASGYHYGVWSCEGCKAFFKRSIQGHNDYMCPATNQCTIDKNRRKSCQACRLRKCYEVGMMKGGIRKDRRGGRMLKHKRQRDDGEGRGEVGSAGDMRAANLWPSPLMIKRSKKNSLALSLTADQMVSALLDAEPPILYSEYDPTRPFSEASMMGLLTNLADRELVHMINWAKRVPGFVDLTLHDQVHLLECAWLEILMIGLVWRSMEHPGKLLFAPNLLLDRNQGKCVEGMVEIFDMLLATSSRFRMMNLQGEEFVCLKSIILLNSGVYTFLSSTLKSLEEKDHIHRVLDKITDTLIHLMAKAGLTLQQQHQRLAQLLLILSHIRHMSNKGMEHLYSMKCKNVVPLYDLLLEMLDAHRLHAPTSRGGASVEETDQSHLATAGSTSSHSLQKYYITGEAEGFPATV

With `COc1cc(OC)c(C(=O)CCCN2CCCC2)c(OC)c1`, the Potency result in [1], in experiment [3], in experiment [5], in experiment [6], in experiment [7] and in experiment [9] was “inactive” throughout. Moreover, the Potency entry in [10], in experiment [11], in experiment [13], in [15] and in [16] was “inactive” throughout. Also, the result in [2], in experiment [4], in experiment [8], in experiment [12], in [14] and in [17] was inactive.
Take `CC(=O)CC(C)(C)O`: the Potency entry in [1], in [3], in [18], in [6], in [7] and in [9] was “inactive” in each case. The Potency entry in experiment [10], in experiment [11], in experiment [19], in experiment [13] and in experiment [16] was “inactive” in each case. Moreover, the call in experiment [2], in [4], in experiment [8], in experiment [14] and in [17] was inactive.
Turning to `CCCCCCCCCCN`, the Potency entry in experiment [1], in [3], in experiment [6], in [20], in [7] and in experiment [9] was “inactive” each time. In addition, the Potency entry in experiment [10], in [13], in experiment [15] and in experiment [16] was “inactive” each time. For the same compound, the result in experiment [2], in experiment [4], in experiment [8], in experiment [14] and in experiment [17] was inactive.
For `CCCCCCCCCCCCCCCCO`, the Potency entry in experiment [1], in experiment [3], in experiment [5], in experiment [6], in [20] and in [7] was “inactive” throughout. Further, the Potency result in experiment [9], in experiment [10], in [19], in experiment [13], in experiment [15] and in experiment [16] was “inactive” throughout. Moreover, the compound was classed as inactive in [2], in experiment [4], in experiment [8], in [12], in [14] and in [17].
Consider `O=C(OCC1CCC2OC2C1)C1CCC2OC2C1` (stereo not drawn), for which the Potency result in experiment [1], in experiment [3], in experiment [5], in [6], in experiment [7] and in experiment [9] was “inactive” throughout. The Potency result in experiment [10] and in [19] was “inactive” in each case. Moreover, the compound was classed as inactive in experiment [2], in [4], in experiment [8], in experiment [14] and in [17].
Regarding `O=[N+]([O-])c1ccc2nc[nH]c2c1`, the Potency entry in experiment [1], in [3], in experiment [18], in [6], in experiment [7] and in experiment [9] was “inactive” each time. The Potency result in [10], in experiment [19], in [13], in experiment [15] and in experiment [16] was “inactive” each time. Also, the outcome in experiment [2], in experiment [4], in experiment [8], in [14] and in experiment [17] was inactive.
With `C[Si]1(C)O[Si](C)(C)O[Si](C)(C)O[Si](C)(C)O1`, the Potency entry in [1], in experiment [3], in [6], in [20], in experiment [7] and in [9] was “inactive” each time. For the same compound, the Potency result in experiment [10], in [19], in experiment [13], in experiment [15] and in experiment [16] was “inactive” each time. Also, the outcome in [2], in [4], in experiment [8], in experiment [14] and in experiment [17] was inactive.
For the compound `CC(=O)c1ccc(O)cc1`, the Potency entry in experiment [1], in [3], in experiment [6], in experiment [7], in experiment [9] and in experiment [10] was “inactive” in each case. Moreover, the Potency entry in experiment [19], in experiment [13], in experiment [15] and in [16] was “inactive” throughout. For the same compound, the result in experiment [2], in experiment [4], in experiment [8], in experiment [14] and in experiment [17] was inactive.
For the compound `O=C(O)c1cc2ccccc2cc1O`, the Potency entry in experiment [1], in [3], in experiment [18], in experiment [6], in experiment [7] and in [9] was “inactive” each time. Further, the Potency entry in experiment [10], in experiment [11], in experiment [19], in [15] and in experiment [16] was “inactive” throughout. Moreover, the result in experiment [2], in [4], in [8], in [14] and in experiment [17] was inactive. In addition, the Potency in experiment [13] is 27.1 µM (active) and 24.3 µM (active).

The values above are taken from PubChem BioAssay (Tox21).
